Measurements published in PubChem BioAssay (EPA / NIEHS).
“And” between values parts separate entries of the source, which are not always exact repeats. Equal entries are not always repeated. Where a structure was tested more than once in an assay, its records may differ in their call. The source made the active and inactive calls. The calls were made as follows: active = hit-call score of the fitted dose curve at least 0.9, where 1 is the maximum; inactive = score below 0.9.

Columns and labels:
[1] = read-out: Macrophage colony-stimulating factor (MCSF), CSF1 (gene 1435); experiment: BSK_hDFCGF_MCSF: BioMAP Diversity Plus: hDFCGF Assay for Macrophage colony-stimulating factor (MCSF) Biomarker Activity (AID 2283060); details: primary human foreskin fibroblasts; actives raise or lower the signal
In short: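 M-CSF levels read by ELISA at 24 h post-dosing in human skin fibroblasts. Parallel cultures stained with SRB assessed cytotoxicity at the same time point; response fitted in both directions against the DMSO baseline.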

[2] = read-out: TIMP metallopeptidase inhibitor 1 (TIMP1), TIMP1 (gene 7076); experiment: BSK_hDFCGF_TIMP1: BioMAP Diversity Plus: hDFCGF Assay for TIMP metallopeptidase inhibitor 1 (TIMP1) Biomarker Activity (AID 2283062); details: primary human foreskin fibroblasts; actives raise or lower the signal
In short: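 TIMP-1 measured by ELISA 24 h after chemical dosing of primary human skin fibroblasts, with gain or loss fitted relative to DMSO. Parallel SRB staining (560 nm) monitored overt cytotoxicity.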

[3] = read-out: Monokine induced gamma interferon (MIG), CXCL9 (gene 4283); experiment: BSK_hDFCGF_MIG: BioMAP Diversity Plus: hDFCGF Assay for Monokine induced gamma interferon (MIG) Biomarker Activity (AID 2283063); details: primary human foreskin fibroblasts; actives raise or lower the signal
In short: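 Human primary foreskin fibroblasts in the hDFCGF system, exposed to test chemical for 24 h; MIG measured by ELISA. Bidirectional curve fitting against DMSO negative control as activity baseline.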

[4] = read-out: Matrix Metallopeptidase 1 (MMP1), MMP1 (gene 4312); experiment: BSK_hDFCGF_MMP1: BioMAP Diversity Plus: hDFCGF Assay for Matrix Metallopeptidase 1 (MMP1) Biomarker Activity (AID 2283064); details: primary human foreskin fibroblasts; actives raise or lower the signal
In short: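 MMP1 levels quantified by ELISA 24 h after dosing human dermal fibroblast cultures, with parallel SRB total-protein staining for overt cytotoxicity. Data fitted in both directions against DMSO baseline.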

[5] = read-out: Vascular cell adhesion molecule 1 (VCAM1), VCAM1 (gene 7412); experiment: BSK_hDFCGF_VCAM1: BioMAP Diversity Plus: hDFCGF Assay for Vascular cell adhesion molecule 1 (VCAM1) Biomarker Activity (AID 2283065); details: primary human foreskin fibroblasts; actives raise or lower the signal;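 as to AC50: VCAM-1 protein level quantified by ELISA after 24 h chemical exposure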
In short: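 ELISA readout of VCAM-1 on human dermal fibroblast primary cultures, 24 h after chemical exposure. Gain or loss of signal fitted in both directions against DMSO baseline.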

[6] = read-out: Plasminogen activator inhibitor-1 (PAI1), SERPINE1 (gene 5054); experiment: BSK_hDFCGF_PAI1: BioMAP Diversity Plus: hDFCGF Assay for Plasminogen activator inhibitor-1 (PAI1) Biomarker Activity (AID 2283066); details: primary human foreskin fibroblasts; actives raise or lower the signal
In short: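 Fibroblasts from human foreskin were treated with test chemical. After 24 h, PAI-1 was measured by ELISA. Activity was fitted in both directions relative to DMSO.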

[7] = read-out: Intercellular Adhesion Molecule 1 (ICAM1), ICAM1 (gene 3383); experiment: BSK_KF3CT_ICAM1: BioMAP Diversity Plus: KF3CT Assay for Intercellular Adhesion Molecule 1 (ICAM1) Biomarker Activity (AID 2283067); details: primary human keratinocytes with fibroblasts; actives raise or lower the signal
In short: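 Cell-surface ICAM-1 was measured by ELISA 24 h after dosing primary human skin keratinocytes co-cultured with fibroblasts. Parallel SRB staining tracked overt cytotoxicity. Gain or loss of signal was fitted relative to DMSO.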

[8] = read-out: Interferon-gamma inducible Protein 10 (IP10), CXCL10 (gene 3627); experiment: BSK_KF3CT_IP10: BioMAP Diversity Plus: KF3CT Assay for Interferon-gamma inducible Protein 10 (IP10) Biomarker Activity (AID 2283068); details: primary human keratinocytes with fibroblasts; actives raise or lower the signal
In short: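 Signal is secreted/surface IP-10 by ELISA in a human primary skin co-culture of keratinocytes and foreskin fibroblasts, taken 24 h post-dosing; DMSO served as negative control.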

[9] = BSK_KF3CT_SRB: Viability Assessment in the BioMAP Diversity Plus: KF3CT Assay (AID 2283069); details: primary human keratinocytes with fibroblasts;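 also: total protein by sulforhodamine B staining as a cytotoxicity measure; read 24 h after compound addition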
In short: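 Cytotoxicity was gauged by SRB staining (0.1% SRB, 10% TCA fixation, 560 nm) of parallel cultures at 24 h. The cells were primary human skin keratinocytes co-cultured with fibroblasts, and activity was fitted in both directions against DMSO.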

[10] = read-out: Transforming growth factor beta 1 (TGFb1), TGFB1 (gene 7040); experiment: BSK_KF3CT_TGFb1: BioMAP Diversity Plus: KF3CT Assay for Transforming growth factor beta 1 (TGFb1) Biomarker Activity (AID 2283072); details: primary human keratinocytes with fibroblasts; actives raise or lower the signal
In short: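 KF3CT co-culture (keratinocytes + fibroblasts), 24 h exposure → TGF-b1 ELISA → bidirectional fit, DMSO = baseline. Parallel SRB total-protein staining (0.1% SRB, 10% TCA fixation, 560 nm) for cytotoxicity.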

[11] = read-out: C-C motif chemokine 2 (Homo sapiens) (UniProt P13500); experiment: BSK_KF3CT_MCP1: BioMAP Diversity Plus: KF3CT Assay for Monocyte Chemoattractant Protein 1 (MCP1/CCL2) Biomarker Activity (AID 2283073); details: primary human keratinocytes with fibroblasts; actives raise or lower the signal
In short: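 ELISA read-out of MCP-1, 24 h post-dose, in primary human skin keratinocytes co-cultured with fibroblasts. Parallel SRB staining monitors cytotoxicity; changes fitted both directions relative to DMSO.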

[12] = read-out: Matrix Metallopeptidase 9 (MMP9), MMP9 (gene 4318); experiment: BSK_KF3CT_MMP9: BioMAP Diversity Plus: KF3CT Assay for Matrix Metallopeptidase 9 (MMP9) Biomarker Activity (AID 2283074); details: primary human keratinocytes with fibroblasts; actives raise or lower the signal;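 as to AC50: MMP9 protein level quantified by ELISA in the co-culture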
In short: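 MMP-9 quantified by ELISA after 24 h chemical treatment of primary human skin keratinocyte/fibroblast co-cultures; gain or loss fitted against DMSO, with parallel SRB staining (0.1% SRB, 560 nm) for overt cytotoxicity.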

[13] = read-out: urokinase plasminogen activator (uPA), PLAU (gene 5328); experiment: BSK_KF3CT_uPA: BioMAP Diversity Plus: KF3CT Assay for urokinase plasminogen activator (uPA) Biomarker Activity (AID 2283075); details: primary human keratinocytes with fibroblasts; actives raise or lower the signal
In short: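 ELISA read-out of uPA 24 h after dosing human skin keratinocytes co-cultured with foreskin fibroblasts. Signal change fitted both ways relative to DMSO; sulforhodamine B on parallel cultures marks overt cytotoxicity.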

CD40, CD40 (gene 958) = experiment: BSK_LPS_CD40: BioMAP Diversity Plus: LPS Assay for CD40 Biomarker Activity (AID 2283076); details: primary human HUVEC with PBMC; actives raise or lower the signal
In short: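 In the LPS system of human endothelial cells with peripheral blood mononuclear cells, CD40 levels were read by ELISA 24 h post-treatment. Signal changes in either direction were fitted against the DMSO baseline, with parallel SRB protein staining.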

[14] = read-out: E-selectin (Homo sapiens) (UniProt P16581); experiment: BSK_LPS_Eselectin: BioMAP Diversity Plus: LPS Assay for Eselectin Biomarker Activity (AID 2283077); details: primary human HUVEC with PBMC; actives raise or lower the signal
In short: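 E-selectin ELISA on LPS-stimulated endothelial cell/PBMC co-cultures, read 24 h post-treatment; gains and losses fitted against DMSO. Parallel SRB staining (0.1% SRB after 10% TCA fixation, 560 nm) flags overt cytotoxicity.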

[15] = read-out: Interleukin-8 (IL8), CXCL8 (gene 3576); experiment: BSK_LPS_IL8: BioMAP Diversity Plus: LPS Assay for Interleukin-8 (IL8) Biomarker Activity (AID 2283078); details: primary human HUVEC with PBMC; actives raise or lower the signal
In short: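 ELISA read-out of IL-8 after 24 h chemical treatment of LPS-activated endothelial/PBMC human primary co-cultures. Changes either up or down relative to DMSO; overt cytotoxicity checked by sulforhodamine B staining in parallel wells.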

[16] = BSK_LPS_SRB: Viability Assessment in the BioMAP Diversity Plus: LPS Assay (AID 2283079); details: primary human HUVEC with PBMC;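 also: total protein by sulforhodamine B absorbance as a cytotoxicity measure; measured one day after compound addition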
In short: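 SRB viability endpoint: cells fixed with 10% TCA, stained with 0.1% SRB, read at 560 nm, 24 h post-dose. HUVEC/PBMC co-culture; signal change in either direction scored relative to DMSO.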

[17] = read-out: Interleukin-1 alpha (IL1a), IL1A (gene 3552); experiment: BSK_KF3CT_IL1a: BioMAP Diversity Plus: KF3CT Assay for Interleukin-1 alpha (IL1a) Biomarker Activity (AID 2283070); details: primary human keratinocytes with fibroblasts; actives raise or lower the signal
In short: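 IL-1a was detected by ELISA 24 h after chemical treatment of a co-culture of human skin keratinocytes and foreskin fibroblasts. Gain or loss of signal was fitted against the DMSO baseline.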

[18] = read-out: TIMP metallopeptidase inhibitor 2 (TIMP2), TIMP2 (gene 7077); experiment: BSK_KF3CT_TIMP2: BioMAP Diversity Plus: KF3CT Assay for TIMP metallopeptidase inhibitor 2 (TIMP2) Biomarker Activity (AID 2283071); details: primary human keratinocytes with fibroblasts; actives raise or lower the signal
In short: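 Chemicals were dosed onto human skin primary co-cultures of keratinocytes and foreskin fibroblasts, and TIMP-2 was measured by ELISA after 24 hours. Activity in either direction was fitted relative to DMSO.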

Measured: AC50

E-selectin (Homo sapiens), sequence (P16581 whole entry, looked up): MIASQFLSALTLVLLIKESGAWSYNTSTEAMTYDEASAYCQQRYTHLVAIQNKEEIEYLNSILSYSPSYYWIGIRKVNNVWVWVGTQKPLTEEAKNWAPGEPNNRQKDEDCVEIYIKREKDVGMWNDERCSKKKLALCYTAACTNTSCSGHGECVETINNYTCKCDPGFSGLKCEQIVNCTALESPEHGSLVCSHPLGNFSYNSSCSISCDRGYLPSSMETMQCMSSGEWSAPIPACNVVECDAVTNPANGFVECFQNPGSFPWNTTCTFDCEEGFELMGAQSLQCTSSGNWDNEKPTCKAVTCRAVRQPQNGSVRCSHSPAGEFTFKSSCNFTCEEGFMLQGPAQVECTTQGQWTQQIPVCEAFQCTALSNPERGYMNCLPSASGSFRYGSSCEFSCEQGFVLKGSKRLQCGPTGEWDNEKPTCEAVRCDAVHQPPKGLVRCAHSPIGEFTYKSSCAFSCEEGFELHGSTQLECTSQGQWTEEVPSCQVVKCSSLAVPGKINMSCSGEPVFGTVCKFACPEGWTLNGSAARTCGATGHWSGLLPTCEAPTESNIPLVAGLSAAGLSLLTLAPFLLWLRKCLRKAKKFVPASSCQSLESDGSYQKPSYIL

CCN(CC)c1ccc(C=O)c(O)c1
not listed: [17] | [18]
inactive: all other assays above

NC(O)(C(F)(F)F)C(F)(F)F
active: [15] 5.33 µM
inactive: [1] | [2] | [3] | [4] | [5] | [6] | [7] | [8] | [9] | [17] | [18] | [11] | [12] | [13] | CD40, CD40 (gene 958) | [14] | [15] | [16]

OCC(F)(F)C(F)(F)C(F)(F)C(F)(F)C(F)(F)C(F)(F)CO
not listed: [10] | [17] | [18]
inactive: all other assays above

Cc1cc(C)c(O)c(C(C)(C)C)c1
active: [1] 34.4 µM | [2] 30.1 µM | [3] 32.8 µM | [4] 34 µM | [5] 34.7 µM | [6] 30.9 µM | [7] 35.1 µM | [8] 34.2 µM | [9] 33.5 µM | [17] 31.1 µM | [18] 28.8 µM | [10] 30.8 µM | [11] 32.8 µM | [12] 30.2 µM | [13] 30.9 µM | CD40, CD40 (gene 958) 30.9 µM | [14] 32.1 µM | [16] 36.3 µM
inactive: [15]

O=C=NCc1cccc(CN=C=O)c1
not listed: [18]
inactive: all other assays above

CNS(=O)(=O)C(F)(F)C(F)(F)C(F)(F)C(F)(F)C(F)(F)C(F)(F)C(F)(F)C(F)(F)F
active: [5] 800 nM and 1.94 µM | [12] 20.4 µM | [16] 22.5 µM
inactive: [1] | [2] | [3] | [4] | [6] | [7] | [8] | [9] | [17] | [18] | [11] | [12] | [13] | CD40, CD40 (gene 958) | [14] | [15] | [16]

O=C(O)C(F)(F)C(F)(F)C(F)(F)OC(F)(F)F
not listed: [10]
inactive: all other assays above

OCCCC(F)(F)C(F)(F)C(F)(F)C(F)(F)C(F)(F)C(F)(F)C(F)(F)C(F)(F)F
active: [1] 8.04 µM and 6.66 µM | [2] 9.8 µM and 11.3 µM | [3] 12.5 µM and 12 µM | [4] 19 µM and 13.3 µM | [5] 9.41 µM and 6.1 µM | [6] 6.66 µM and 5.89 µM | [7] 12.8 µM and 11.7 µM | [8] 12.8 µM and 9.49 µM | [9] 8.92 µM and 10.7 µM | [17] 11 µM and 8.25 µM | [11] 11 µM and 8.31 µM | [12] 9.36 µM and 10.8 µM | [13] 14.9 µM and 9.45 µM | CD40, CD40 (gene 958) 34.7 µM and 32.9 µM | [14] 15.3 µM and 30 µM | [15] 45.9 µM and 42.5 µM | [16] 41.5 µM and 45.7 µM

C=C(C)C(=O)OCC(F)(F)C(F)(F)C(F)(F)C(F)F
not listed: [10] | [17]
inactive: all other assays above

O=C=Nc1cccc2c(N=C=O)cccc12
not listed: [17] | [18]
inactive: all other assays above
